# Laboratory results from PubChem BioAssay (NCI).
# Several values for one entry are separate records, joined by “and”; a condition that tells them apart may be missing. Equal values may be shown once. Compounds without any hit were thinned out: in the full panel of roughly 83,000, 20% have a hit.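 Plates (96-well) were seeded with cells, treated with compound at one concentration, and incubated for 48 hours before percent growth was determined.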 Activity calls are given as the source filed them. Rule for the calls: active = growth percent below 10; inactive = the rest. Where a SMILES comes first, the peptide text is derived from it. [ ]: non-standard residue; d: D form. ξ: configuration not given here. ξV = CC(C)C(N)C(=O)O
# Tested on: UACC-257 melanoma
# Experiment: NCI-60 one-dose screen, 48 h (100 = growth as untreated, 0 = no growth, -100 = all killed)
# Settings: 10 µM
row,Structure (SMILES),growth
1,CCCCCCCCCCSC(=N)N,29.8% (inactive)
2,CS(=O)(=O)OC1CC(n2ccc(=O)[nH]c2=O)OC1COC(c1ccccc1)(c1ccccc1)c1ccccc1 (stereo not drawn),102% (inactive)
3,Clc1cc(Cl)c(Cl)nn1,70.4% (inactive)
4,OCC(O)C(O)C(O)C(/C=N/Nc1ccccc1)=N/Nc1ccccc1 (stereo not drawn),104% (inactive)
5,CSC1SCC2C(=O)N(C)C(C(C)C)C(=O)OCC(NC(=O)c3cnc4ccccc4n3)C(=O)NC(C)C(=O)N(C)C1C(=O)N(C)C(C(C)C)C(=O)OCC(NC(=O)c1cnc3ccccc3n1)C(=O)NC(C)C(=O)N2C (stereo not drawn),-13.6% (active)
6,COc1cccc2c1C(=O)c1c(O)c3c(c(O)c1C2=O)C[C@@](O)(C(C)=O)C[C@@H]3OC1CC(N)C(O)C(C)O1 (stereo partly drawn),-33.3% (active)
7,CCCCCCCCCCCC[N+](C)(C)Cc1ccccc1,2.24% (active)
8,CC(=O)OCC(OC(C)=O)C(OC(C)=O)C(OC(C)=O)C(OC(C)=O)C(/C=N/Nc1ccccc1)=N/Nc1ccccc1 (stereo not drawn),82.3% (inactive)
9,Clc1ccc(/C=C/c2ccccn2)c(Cl)c1,99.7% (inactive)
10,CC(C)(C)CC(C)(C)c1ccc(OCCO)cc1,108% (inactive)
11,COc1cccc2c1C(=O)c1c(O)c3c(c(O)c1C2=O)C[C@@](O)(C(=O)CO)C[C@@H]3OC1CC(N)C(O)C(C)O1 (stereo partly drawn),3.46% (active)
12,CCCCCCCCCCCCSC(=NC)NC,66.4% (inactive) and 98.2% (inactive)
13,O=C1NC(=O)c2cc([N+](=O)[O-])ccc21,104% (inactive)
14,O=C(/C=C/c1ccccn1)c1ccccc1,72.9% (inactive)
15,CC(C)C(NC(=O)CN)C(=O)O (stereo not drawn) (H-Gly-[ξV]-OH),110% (inactive) and 101% (inactive)
16,CCN(CC)c1ccc(NC(C(=O)c2ccccc2)c2ccccc2)cc1 (stereo not drawn),68.3% (inactive)

# Tested on: M14 melanoma
# Experiment: as above
# Settings: 10 µM
row,Structure (SMILES),growth
1,NNc1ccc2ccccc2c1,89.6% (inactive) and 96.8% (inactive)
2,NC1=C(Cl)C(=O)c2ccccc2C1=O,28.7% (inactive)
3,Nc1ccc2cc3ccc(N)cc3nc2c1,107% (inactive) and 12.6% (inactive)
4,CO[C@H](C(=O)[C@@H](O)[C@@H](C)O)[C@@H]1Cc2cc3cc(OC4CC(OC5CC(O)C(O)C(C)O5)C(O)C(C)O4)c(C)c(O)c3c(O)c2C(=O)[C@H]1OC1CC(OC2CC(OC3CC(C)(O)C(O)C(C)O3)C(O)C(C)O2)C(O)C(C)O1 (stereo partly drawn),-71.5% (active)
5,Cc1cc(NS(=O)(=O)c2ccc(N=Nc3cc(N=Nc4ccc(S(=O)(=O)Nc5cc(C)nc(C)n5)cc4)c4c(NC(=O)C(Cl)Cl)cccc4c3OC(=O)C(Cl)Cl)cc2)nc(C)n1 (tested in a mixture with another compound),113% (inactive) and 111% (inactive)
6,O=C(Nc1ccc(C(=O)O)c(O)c1)c1ccccc1,106% (inactive) and 99.6% (inactive)
7,CC(=O)Nc1cc(C)ccc1C,101% (inactive)
8,CCCC1CCC(=C2C(=O)CCC2=O)O1 (stereo not drawn),100% (inactive) and 74.4% (inactive)
9,COC(=O)C1C(O)C(C)C(O)C(C)C=C(C)C2=C3C(=C(C)C(=O)c4c(O)c(c(C)c(OC(C)=O)c43)NC(=O)C(C)=C/C=C\C(C)C(O)C(C)C1O)OCO2 (stereo not drawn),108% (inactive)
10,CS(=O)(=O)OC1CC(n2ccc(=O)[nH]c2=O)OC1COC(c1ccccc1)(c1ccccc1)c1ccccc1 (stereo not drawn),88.7% (inactive)
11,Clc1cc(Cl)c(Cl)nn1,93% (inactive)
12,OCC(O)C(O)C(O)C(/C=N/Nc1ccccc1)=N/Nc1ccccc1 (stereo not drawn),87.5% (inactive)
13,CCCCCCCCCCCC[N+](C)(C)Cc1ccccc1,7.19% (active)
14,CC(=O)OCC(OC(C)=O)C(OC(C)=O)C(OC(C)=O)C(OC(C)=O)C(/C=N/Nc1ccccc1)=N/Nc1ccccc1 (stereo not drawn),82.3% (inactive)
15,Clc1ccc(/C=C/c2ccccn2)c(Cl)c1,106% (inactive)
16,CC(C)(C)CC(C)(C)c1ccc(OCCO)cc1,112% (inactive)
17,CCCCCCCCCCCCSC(=NC)NC,-19.2% (active) and 60.6% (inactive)
18,O=C1NC(=O)c2cc([N+](=O)[O-])ccc21,118% (inactive)
19,O=C(/C=C/c1ccccn1)c1ccccc1,42.1% (inactive)
20,O=c1ccn(C2CC(O)C(COC(c3ccccc3)(c3ccccc3)c3ccccc3)O2)c(=O)[nH]1 (stereo not drawn),81.4% (inactive)
21,CC(C)C(NC(=O)CN)C(=O)O (stereo not drawn) (H-Gly-[ξV]-OH),105% (inactive) and 108% (inactive)
22,CCN(CC)c1ccc(NC(C(=O)c2ccccc2)c2ccccc2)cc1 (stereo not drawn),22.8% (inactive)
